Measured values reported in PubChem BioAssay (NCI).
“And” between values parts separate entries of the source, which are not always exact repeats. Equal entries are not always repeated. Compounds without any hit were thinned out: in the full panel of roughly 83,000, 20% have a hit.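 Plates (96-well) were seeded with cells, treated with compound at one concentration, and incubated for 48 hours before percent growth was determined.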 Unmarked numbers belong to inactive results. The source made the active and inactive calls. How the source made its calls: active means growth percent below 10; inactive means the rest.

System: HL-60(TB) leukemia
Experiment: NCI-60 one-dose screen, 48 h (100 = growth as untreated, 0 = no growth, -100 = all killed)

CC(C)(C)c1cc(NC(=O)Cc2ccc(-c3cnc4cc(-c5cnn(CCN6CCOCC6)c5)ccc4n3)cc2)no1
growth (10 µM): 4.17% (active)
growth (30 µM): 6.45% (active)

Cc1[nH]c(-c2nc3ccccc3[nH]2)c(C)c1C(=O)NC(C)C1CCCCC1 (configuration not stated)
growth (10 µM): 98.3%
growth (100 µM): -83.4% (active)

c1coc(-c2c3ccc(=[N+]4CCCCC4)cc-3oc3cc(N4CCCCC4)ccc23)c1
growth (10 µM unless noted): -57.5% (active)

CNC(=O)c1cc(Oc2ccc(CC(=O)Nc3cc(C(C)(C)C)nn3C)cc2)ccn1
growth (1 µM): 85.3%
growth (10 µM): 77%
growth (30 µM): 68.2%

CCOC(=O)/C=C1\S/C(=N\Nc2cc(=O)[nH]c3ccc(Cl)cc23)N(c2ccccc2)C1=O
growth (10 µM unless noted): 0.175% (active)

CCCCCCCCCCCCCCCCCCOP(=O)([O-])OC1CC[N+](C)(C)CC1
growth (10 µM unless noted): -22.6% (active) and -37.1% (active)

CCCCCCCCN=C(NCCCCCCCC)SCc1cccc2ccccc12
growth (10 µM unless noted): -43.4% (active)

CC(=O)/C=C/c1ccc(OCc2ccc(Cl)cc2)cc1
growth (10 µM): 83.9%
growth (100 µM): 14%

CC/C(=C(\c1ccccc1)c1ccc(OCCN(C)C)cc1)c1ccccc1
growth (10 µM): 39.6%
growth (12.5 µM): -57.1% (active)

O=C(/C=C/c1cccc(Oc2ccc(Cl)cc2)c1)c1ccccc1
growth (10 µM): 73.9%
growth (100 µM): -51.8% (active)

CC(=O)/C=C/c1ccc(N(CCO)Cc2ccc(C(C)(C)C)cc2)cc1
growth (10 µM): 69.6%
growth (100 µM): -55.3% (active)

Cn1cc(-c2cnc3ccc(NC(=O)Nc4ccc(F)c(Br)c4)cc3n2)cn1
growth (10 µM unless noted): 13.5%

CCc1ccccc1-n1c(N)c(C#N)c(-c2ccc(OC)c(OC)c2)c(C#N)c1=O
growth (10 µM): 113%
growth (100 µM): 122%

COc1cc(NS(C)(=O)=O)ccc1Nc1c2ccccc2nc2ccccc12
growth (2.5 µM): -0.933% (active)
growth (10 µM): -43.9% (active) and -9.61% (active) and -4.58% (active)

O=C(O)c1c(Cl)c(Cl)c(Cl)c(Cl)c1-c1c2cc(I)c(=O)c(I)c-2oc2c(I)c(O)c(I)cc12
growth (10 µM): 103% and 104% and 109%
growth (100 µM): -52.2% (active)

S=P(N1CC1)(N1CC1)N1CC1
growth (10 µM): 99.5% and 32.7%
growth (100 µM): 9.95% (active)

S=c1nc[nH]c2nc[nH]c12
growth (10 µM): 13.8%
growth (50 µM): 12.6%

CN(Cc1cnc2nc(N)nc(N)c2n1)c1ccc(C(=O)N[C@@H](CCC(=O)O)C(=O)O)cc1
growth (2.5 µM): 27%
growth (10 µM): 24.1%

CN(C)CCNc1ncc(F)c(-c2cnc3cc(-c4cnn(C)c4)ccn23)n1
growth (0.005 µM): 101%
growth (30 µM): 4.9% (active)

Cn1c2c(cc(S(=O)(=O)c3ccccc3)c1=O)CCc1c-2cnn1-c1ccccc1Cl
growth (10 µM unless noted): 95.3%

COc1ccc(Cl)cc1C(=O)NCCc1ccc(S(=O)(=O)NC(=O)NC2CCCCC2)cc1
growth (10 µM): 121% and 103%
growth (100 µM): 94.2%

Cc1c2oc3c(C)ccc(C(=O)N[C@@H]4C(=O)N[C@H](C(C)C)C(=O)N5CCC[C@H]5C(=O)N(C)CC(=O)N(C)[C@@H](C(C)C)C(=O)O[C@H]4C)c3nc-2c(C(=O)N[C@@H]2C(=O)N[C@H](C(C)C)C(=O)N3CCC[C@H]3C(=O)N(C)CC(=O)N(C)[C@@H](C(C)C)C(=O)O[C@H]2C)c(N)c1=O
growth (0.0025 µM): 42.6%
growth (10 µM): -24.3% (active)

COc1cc(NCCCCCN)c2ncccc2c1
growth (10 µM unless noted): 83.2%

CCN(Cc1ccccc1)c1ccc(/C=C2\COc3ccccc3C2=O)cc1
growth (10 µM): 78.3%
growth (100 µM): 8.32% (active)
